This passage reports IC50 results from PubChem BioAssay AID779 (Sanford-Burnham Center for Chemical Genomics, 2007).

Calls of active or inactive are those of the source. The rule behind the calls is not given here.

A short description of this assay: placental alkaline phosphatase inhibitors, dose response, counter-screen, biochemical, colorimetric (AID 779). The following applies: PLAP counter-screen, colorimetric OD read-out.
As a reminder, the IC50 is the point on the concentration scale where inhibition reaches its midpoint. For `O=C(O)c1ccc(CN(c2ccccn2)S(=O)(=O)c2ccccc2)cc1`, the IC50 is > 50 µM (inactive).
Next, `COc1ccc(/C=c2\sc3nc(-c4ccccc4)c(-c4ccccc4)n3c2=O)cc1OC`: > 50 µM (inactive); `COc1cc(/C=C2\SC(=S)N(Nc3ccccc3)C2=O)cc(OC)c1OC`: > 50 µM (inactive); `Cc1ccc(C2=N/C(=C\c3cccs3)C(=O)N2Nc2ccccc2)cc1`: > 50 µM (inactive).
With `O=[N+]([O-])/C=C/c1cn(Cc2ccccc2)c2ccccc12`, the IC50 was > 50 µM (inactive).
In the case of `Cc1occc1-c1nnc(SCC(=O)Nc2ccccc2-c2ccccc2)n1C` it was > 50 µM (inactive); in that of `CCOC(=O)c1cc(OC(=O)c2ccccc2OC)n(-c2ccccc2)n1`, > 50 µM (inactive); in that of `O=C(c1ccc2c(=O)n(Cc3ccc4c(c3)OCO4)c(=S)[nH]c2c1)N1CCCCC1`, > 50 µM (inactive).
In the case of `CC1CCCN(c2nc3ccccc3nc2C(C#N)C(=O)OC2CCCCC2)C1` (configuration not stated) it was > 50 µM (inactive); in that of `COc1cc(C(Nc2ccccn2)c2ccc3ccc(C)nc3c2O)cc(OC)c1O` (configuration not stated), > 50 µM (inactive).
On to `CCCSC1=N/C(=C\C=C\c2ccco2)C(=O)S1`, for which the IC50 is > 50 µM (inactive).
In the case of `Cc1ccsc1/C=C/C1=Cc2c(sc(NC(=O)CSc3n[nH]c(N)n3)c2C#N)C(C)(C)C1`, the IC50 is > 50 µM (inactive).
Take `Cc1cc2ccccc2n1CCNC(=O)c1ccccc1`: the IC50 is > 50 µM (inactive).
Take `CCNc1ccc(Br)cc(C(=O)/C=C/c2ccc3c(c2)OCO3)c1=O`: the IC50 was > 50 µM (inactive).
In the case of `C/C(=C\C(=O)c1ccccc1)NNc1nc2ccccc2s1` it was > 50 µM (inactive).
In the case of `CS(=O)(=O)N(CC(=O)Nc1cccc(Cl)c1)c1ccccc1Cl` it was > 50 µM (inactive); in that of `CCn1c(O)c(/C=N/N=C/c2ccccc2)c2ccc(C3=NNC(=O)CC3)cc21`, > 50 µM (inactive); in that of `COc1cccc(C2(CSc3nnc(-c4cc(OC)c(OC)c(OC)c4)o3)OCCO2)c1`, > 50 µM (inactive).
Next, `CN(C)c1ccc(/C=C/C(=O)c2cccc(Br)c2)cc1`: > 50 µM (inactive).
With `CCN(CCNC(=O)C1CCCN(S(=O)(=O)CC)C1)c1ccccc1` (configuration not stated), the IC50 was > 50 µM (inactive).
As to `Brc1ccc(-c2nnc(-c3cccc(Br)c3)o2)cc1`, the IC50 is > 50 µM (inactive).
Next, `O=C(CCN1C(=O)/C(=C/C=C/c2ccccc2)SC1=S)Nc1nccs1`: > 50 µM (inactive).
In the case of `CC(C)(C)C(=O)c1sc2nc(-c3cccs3)cc(C(F)(F)F)c2c1N` it was > 50 µM (inactive); in that of `Cc1nn(-c2ccccc2)c2c1C(c1cccnc1)N1C=C(S(=O)(=O)N3CCCCC3)C=CC1=N2` (configuration not stated), > 50 µM (inactive); in that of `CC(=O)N(c1ccc2oc(=O)sc2c1)S(=O)(=O)c1ccccc1`, > 50 µM (inactive).
In the case of `CCOC(=O)N1CCN(C(=O)CSc2nnc(-c3c[nH]c4ccccc34)n2CCOC)CC1` it was > 50 µM (inactive); in that of `N#CC(c1nc2ccccc2nc1N1CCCC1)S(=O)(=O)c1cccs1` (configuration not stated), > 50 µM (inactive); in that of `O=C1/C(=C\c2ccc(-c3ccccc3Cl)o2)SC(=S)N1CC1CCCO1` (configuration not stated), > 50 µM (inactive).
Regarding `CSc1nc(NCCOCCO)c2sc3nc(-c4ccco4)c4c(c3c2n1)CCC4`, the IC50 was > 50 µM (inactive).
In the case of `CCN(CCO)c1nc(SC)nc2c1sc1nc(-c3ccco3)c3c(c12)CCC3` it was > 50 µM (inactive); in that of `CCC(C)COC(=O)C(C#N)c1nc2ccccc2nc1N1CCCCC1` (configuration not stated), > 50 µM (inactive).
In the case of `CN(C)c1ccc(/C=C/C=C2/SC(=S)N(c3ccccc3)C2=O)cc1` it was > 50 µM (inactive).
